Experimental data taken from the supplement of paper PMC6555819.

tested on: VDR:RXRa (NR concentration 270 nM, RXRa partner concentration 90 nM); assay: PBM binding z-score (relative to random genomic background probes); higher = stronger binding; sequences stand for … in GC…GCGATTGACAGCGTAGAATGAAGG
Method: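 Protein-binding microarray (Agilent 4x180K custom design, double-stranded 60-nt probes: 5' GC cap, 34-nt variable region, 24-nt constant primer region; full probe sequence given). Purified or IVT nuclear receptor:RXRα heterodimers (3:1 NR:RXRα, mostly 270:90 nM) or homodimers were incubated for 1 h in PBS with 2% milk and no ligand, then detected with Alexa488 antibodies. Fluorescence from o1-orientation probes (~5 replicates averaged) was converted to z-scores against 500 random hg19 background probes. Variable regions are seed direct-repeat (DR0–DR5) sites, all their single-nucleotide variants and half-site ablations.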

Sequence | PBM binding z-score
GCATTTAGGTAATACAAGGTGAAAGTCCGATTGT | 0.176
CCTATGAGTTGACCATAAGGGCAACCGAAGCTCG | 0.81
ACTTACGCGTCAACGAGGTTATAGCACGCGTATA | 3.57
CGAACTAGGTCAGAAGAGGACAGTGAAGGATGAT | 1.69
CTCGAAAGGTCGTGCTCAGGTCAGTATACCAAAC | 5.19
AGAATGAGGTTAAGATAAGGGAAACAGAATACAT | 1.62
TCTTGTAGATCAACAGGAGGTTAGGAAAGATCGA | 0.0401
TAGCCTAGCTCAGATCGGGCCAGTATACGCTATA | -0.94
ATATGTAGGTTAGCAGGGGTCATTCAGACTAGGC | 6.33
CGTTCAAGGTCAGAGAGGTCAGTGAATGCCGAGT | 7.5
CCTATTAGTTGACCATAAGGGCAACCTAAGCTCG | 0.839
TCATATAGGTAATACAGGTGAAACTCGGCATCTA | 1.37
TATACATGGTCAAAGGCCAGAGTACGAATGTCGA | 0.445
ATCGCTAGGTAAGACTCAGTTCAGTGAAGAACGC | -0.0263
TTAGCAAGGTGAGCTGAGGTCGTTGATCCAACTC | 4.01
ATCTCTAGGTAAAGATCGTTCAGTGAATGCAAAT | 0.221
GCGACTGGGGCAAAGCAGCTTACCATAAGGTTGG | -0.87
ATCTCTTGGTAACCAAGTTCAGTGAATGCCGAAC | 2.38
TTACCAAGGTGAAAGGTCGTAGATGCACGCCTTG | 3.04
GAAACAGGGTCAGCTAGAGGCCAGAGTATGGAAA | 3.64

Sequence | PBM binding z-score
GCGACTGGGGCAAAGCAGGTTACCAAAAGGTTGG | 0.136
ATACCAAGGTGATCGCGAGGTCGTTGATACTAAC | 3.37
TCTTGTAGATCAAAGGTTCAGAAAGCCGAAGCCT | 1.47
CCTTACGGGTCAGTCCAGGTTATAGCATCGGAGT | 2.9
TCTTATAGGTAAACAGGTGAAAGTCCGTAAGTTA | 1.17
ATGTGTAGGTTATCGGGTCATTCAGTTTGCGCAT | 5.25
CGTCAAAGTTCAACTTAGGTAACGTAAAGCACGC | 4.56
CCGACTGGGGCAAGGTAACCATAACGCACAGCCA | -0.466
TTGCCTAGGTCATGGGCCAGTATACCACGCGAAC | 2.21
ACAGACAGGTGATGAAGGTAACTCCGGCTATCAT | 0.125
TAGCCTAGGTCAGACCGGGCCAGTATACGCTATA | 0.854
TCACATAGGTAAAGGTGAAAGTCGAACGATATGA | 1.32
GCATATAGGTAATACAAGTTGAAAGTCCGATTGT | 0.409
ATCTCTAGGTAAAAGTTCCGTGAATCCCGAGGAT | -0.0559
GGAACGAGGGCAAGTTGAGAGCAGAGTTTGATGG | 0.881
TCATATAGGTAACCAGGTGAAAGTCCGTAAGTTA | 1.06
ATCTCTCGGTAAAAGTTCAGTGAATCCCGAGGAT | 1.03
TCATATAGGTAAACAGGTGAAAATCCGTAAGTTA | 1.39
GCTTGCAGATCAAGGTTAAGAAAGACTAAGCTAA | -0.0251
CCTACTGGGCAAAGGTCATTGATCAGTCAAAGCA | 4.36
